Measured values: the supplement of paper PMC9023506
Counter-ions that a name gives are not always drawn.

Tested on: Danio rerio larvae (5 dpf)
Assay: optomotor response to red moving lines, difference vs DMSO (percentage points (treated minus DMSO)); higher = more of the behaviour than the DMSO vehicle control
Conditions: 10 µM; exposure time: 3 h pre-incubation + 3 h imaging
Protocol: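 5-dpf wild-type zebrafish larvae were imaged in 96-well plates. They were treated with 190 Tocris FDA-approved drugs at 10 µM (1 µl/ml DMSO) for 3 h before and 3 h during imaging at 28.5 °C, 48 larvae per drug. Automated image analysis gave % time moving and optomotor responses. Values are drug group mean minus DMSO vehicle mean (n=844), in percentage points, for 10 behaviours.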

Q: With `CCOC(=O)C1=C(C)NC(C)=C(C(=O)OC)C1c1cccc(Cl)c1Cl` (stereo not given) [Felodipine] as the compound, how does the “optomotor response to red moving lines” value read?
A: 4.89

Q: For `CCOc1ccccc1OCCN[C@H](C)Cc1ccc(OC)c(S(N)(=O)=O)c1` [Tamsulosin hydrochloride], which “optomotor response to red moving lines” value is on record?
A: -6.78

Q: For `OCCN(CCO)c1nc(N2CCCCC2)c2nc(N(CCO)CCO)nc(N3CCCCC3)c2n1` [Dipyridamole], which “optomotor response to red moving lines” value is on record?
A: -6.85

Q: For `NC(=O)N1c2ccccc2C=Cc2ccccc21` [Carbamazepine], which “optomotor response to red moving lines” value is on record?
A: -0.139

Q: Which “optomotor response to red moving lines” value does the source give for `O=C(O)C[C@H](O)C[C@H](O)/C=C/c1c(C2CC2)nc2ccccc2c1-c1ccc(F)cc1` [Pitavastatin calcium] here?
A: 3.56

Q: For `COc1c(C)c2c(c(O)c1C/C=C(\C)CCC(=O)O)C(=O)OC2` [Mycophenolic acid], which “optomotor response to red moving lines” value is on record?
A: -3.36

Q: Which “optomotor response to red moving lines” value does the source give for `CC(=O)S[C@@H]1CC2=CC(=O)CC[C@]2(C)[C@H]2CC[C@@]3(C)[C@@H](CC[C@@]34CCC(=O)O4)[C@H]12` [Spironolactone] here?
A: 11.7

Q: `CCOc1cc(CC(=O)N[C@@H](CC(C)C)c2ccccc2N2CCCCC2)ccc1C(=O)O` [Repaglinide] was tested. Which “optomotor response to red moving lines” value did it give?
A: 3.38

Q: `COc1cccc2c1C(=O)c1c(O)c3c(c(O)c1C2=O)C[C@@](O)(C(=O)CO)C[C@@H]3O[C@H]1C[C@H](N)[C@H](O)[C@H](C)O1` [Doxorubicin hydrochloride] was tested. Which “optomotor response to red moving lines” value did it give?
A: -1.73

Q: How did the “optomotor response to red moving lines” value turn out when `CC(C)(C)NC(=O)[C@@H]1C[C@@H]2CCCC[C@@H]2CN1C[C@@H](O)[C@H](Cc1ccccc1)NC(=O)[C@H](CC(N)=O)NC(=O)c1ccc2ccccc2n1` [Saquinavir mesylate] was run?
A: -16.6

Q: With `CC(C)N(CCCCOCC(=O)NS(C)(=O)=O)c1cnc(-c2ccccc2)c(-c2ccccc2)n1` [Selexipag] as the compound, how does the “optomotor response to red moving lines” value read?
A: -8.23

Q: With `CCCCCCCCc1ccc(CCC(N)(CO)CO)cc1` as the compound, how does the “optomotor response to red moving lines” value read?
A: 2.93

Q: With `O=C1CCc2ccc(OCCCCN3CCN(c4cccc(Cl)c4Cl)CC3)cc2N1` [Aripiprazole] as the compound, how does the “optomotor response to red moving lines” value read?
A: 6.21

Q: `CN1CCC[C@@H]1CCO[C@](C)(c1ccccc1)c1ccc(Cl)cc1` [Clemastine fumarate] was tested. Which “optomotor response to red moving lines” value did it give?
A: 16.7

Q: With `CC(c1cc2ccccc2s1)N(O)C(N)=O` (stereo not given) [Zileuton] as the compound, how does the “optomotor response to red moving lines” value read?
A: -7.52

Q: `Cc1ccc(NC(=O)c2ccc(CN3CCN(C)CC3)cc2)cc1Nc1nccc(-c2cccnc2)n1` [Imatinib mesylate] was tested. Which “optomotor response to red moving lines” value did it give?
A: -3.1

Q: `Cc1cc(C2CCCCC2)n(O)c(=O)c1` [Ciclopirox] was tested. Which “optomotor response to red moving lines” value did it give?
A: -5.18

Q: With `CN(CCOc1ccc(CC2SC(=O)NC2=O)cc1)c1ccccn1` (stereo not given) [Rosiglitazone] as the compound, how does the “optomotor response to red moving lines” value read?
A: -2.8

Q: For `CC(C)c1nc(CN(C)C(=O)N[C@H](C(=O)N[C@@H](Cc2ccccc2)C[C@H](O)[C@H](Cc2ccccc2)NC(=O)OCc2cncs2)C(C)C)cs1` [Ritonavir], which “optomotor response to red moving lines” value is on record?
A: -2.77

Q: How did the “optomotor response to red moving lines” value turn out when `Nc1nc(F)nc2c1ncn2[C@@H]1O[C@H](CO)[C@@H](O)[C@@H]1O` [Fludarabine] was run?
A: -10.8

Q: `C[C@H](Cc1cc2c(c(C(N)=O)c1)N(CCCO)CC2)NCCOc1ccccc1OCC(F)(F)F` [Silodosin] was tested. Which “optomotor response to red moving lines” value did it give?
A: 6.25

Q: For `Nc1ncn([C@@H]2O[C@H](CO)[C@@H](O)[C@H]2O)c(=O)n1` [5-Azacytidine], which “optomotor response to red moving lines” value is on record?
A: 5.02

Q: `Nc1nc2c(ncn2COCCO)c(=O)[nH]1` [Acyclovir] was tested. Which “optomotor response to red moving lines” value did it give?
A: 1.94

Q: For `C[C@H]1O[C@H](O[C@H]2[C@H](O)[C@@H](O)[C@@H](O[C@H]3[C@H](O)[C@@H](O)C(O)O[C@@H]3CO)O[C@@H]2CO)[C@H](O)[C@@H](O)[C@@H]1N[C@H]1C=C(CO)[C@@H](O)[C@H](O)[C@H]1O` (stereo not given in full) [Acarbose], which “optomotor response to red moving lines” value is on record?
A: 6

Q: Which “optomotor response to red moving lines” value does the source give for `Clc1ccc2nsnc2c1NC1=NCCN1` [Tizanidine hydrochloride] here?
A: 18.1

Q: Which “optomotor response to red moving lines” value does the source give for `CC(C)n1c(/C=C/C(O)CC(O)CC(=O)O)c(-c2ccc(F)cc2)c2ccccc21` (stereo not given) [Fluvastatin sodium] here?
A: -2.5

Q: For `Nc1ccn([C@@H]2O[C@H](CO)[C@@H](O)C2(F)F)c(=O)n1` [Gemcitabine hydrochloride], which “optomotor response to red moving lines” value is on record?
A: 12.3

Q: How did the “optomotor response to red moving lines” value turn out when `COc1cc2ncnc(Nc3ccc(F)c(Cl)c3)c2cc1OCCCN1CCOCC1` [Iressa] was run?
A: 1.01

Q: `CCCc1nc(C(C)(C)O)c(C(=O)O)n1Cc1ccc(-c2ccccc2-c2nnn[nH]2)cc1` [Olmesartan] was tested. Which “optomotor response to red moving lines” value did it give?
A: -10.3

Q: For `CCC(C)(C)C(=O)O[C@H]1C[C@@H](C)C=C2C=C[C@H](C)[C@H](CC[C@@H]3C[C@@H](O)CC(=O)O3)[C@H]21` [Simvastatin], which “optomotor response to red moving lines” value is on record?
A: -5.54

Q: With `CN(C)CCc1c[nH]c2ccc(Cn3cncn3)cc12` [Rizatriptan benzoate] as the compound, how does the “optomotor response to red moving lines” value read?
A: 14.6

Q: Which “optomotor response to red moving lines” value does the source give for `CCCCC1=NC2(CCCC2)C(=O)N1Cc1ccc(-c2ccccc2-c2nnn[nH]2)cc1` [Irbesartan] here?
A: -7.57

Q: Which “optomotor response to red moving lines” value does the source give for `CC(=O)Oc1cc2c(s1)CCN(C(C(=O)C1CC1)c1ccccc1F)C2` (stereo not given) [Prasugrel] here?
A: 5.97

Q: Which “optomotor response to red moving lines” value does the source give for `COc1cc(N)c(Cl)cc1C(=O)NC1CCN(CCCOc2ccc(F)cc2)CC1OC` (stereo not given) [Cisapride] here?
A: -3.64

Q: Which “optomotor response to red moving lines” value does the source give for `N[C@@H]1[C@H]2CN(c3nc4c(cc3F)c(=O)c(C(=O)O)cn4-c3ccc(F)cc3F)C[C@@H]12` [Trovafloxacin mesylate] here?
A: 4.89

Q: `C[C@@H](O[C@H]1OCCN(Cc2n[nH]c(=O)[nH]2)[C@H]1c1ccc(F)cc1)c1cc(C(F)(F)F)cc(C(F)(F)F)c1` [Aprepitant] was tested. Which “optomotor response to red moving lines” value did it give?
A: -4.19

Q: `CC(CCc1ccc(O)cc1)NCCc1ccc(O)c(O)c1` (stereo not given) [Dobutamine hydrochloride] was tested. Which “optomotor response to red moving lines” value did it give?
A: 5.06

Q: `CC(C)Nc1cccnc1N1CCN(C(=O)c2cc3cc(NS(C)(=O)=O)ccc3[nH]2)CC1` [Delavirdine mesylate] was tested. Which “optomotor response to red moving lines” value did it give?
A: -0.668

Q: With `O=C(NCC1CCCCN1)c1cc(OCC(F)(F)F)ccc1OCC(F)(F)F` (stereo not given) [Flecainide acetate] as the compound, how does the “optomotor response to red moving lines” value read?
A: -9.35

Q: Which “optomotor response to red moving lines” value does the source give for `Clc1ccc(COC(Cn2ccnc2)c2ccc(Cl)cc2Cl)c(Cl)c1` (stereo not given) [Miconazole nitrate] here?
A: -8.36
